Screening data from PubChem.
MCF10A rereplic = induces DNA re-replication in MCF 10a normal breast cells; Potency, µM (series often up to 46.1 µM), most hits filed as activators; AID 624296; 2.9% of 350,000 active; MCF 10A DNA re-replication, Hoechst nuclear intensity, 48 h; further: nearly all actives have a fitted effect of over 50% in size
ELG1 genotox = genotoxicity induction in ELG1-luciferase HEK293T cells; HEK293T ELG1-luciferase reporter, luminescence, 16 h; 1.3% of 330,000 active; Potency, µM (titrated, usually from 46 µM), most hits filed as activators; further: nearly all actives have a fitted effect of over 60% in size
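Step 1: seed 2,000 HEK293T ELG1-luciferase cells per well. Step 2: add compound or DMSO, incubate 16 hr at 37 °C. Step 3: ONE-Glo, 30 min at room temperature, read luminescence.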
AT treatment = candidate therapy for ataxia-telangiectasia. AID 485349. Potency, µM (highest dose often 57.5 µM), hits mostly activators. 0.19% of 320,000 active. F2112 A-T fibroblasts, KAP-1 phosphorylation AlphaLISA; neocarzinostatin DNA damage 30 min before lysis; further: nearly all actives have a fitted effect of over 45% in size
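ATM-like activity read as KAP-1 phosphorylation via AlphaLISA donor/acceptor antibody pairs after lysis and 6 hr at 25C. Cells were ATM-null patient fibroblasts (F2112, hTERT), dosed 60 min, then exposed to the DSB inducer NCS for 30 min.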
p53 reactivation = re-activators of mutant p53; H1299 p53-A138V BP100-luciferase reporter, luminescence, 24 h; Potency, µM (highest dose often 92.2 µM), usual class: activators; AID 504706; 0.063% of 320,000 active; further: nearly all actives have a fitted effect of over 45% in size
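p53-null H1299 cells stably carrying temperature-sensitive p53-A138V and a BP100-luciferase reporter were pinned with compounds (4-point, 1:5 series) and held 24 hrs at 37 deg C. Luminescence was read 10 min after detection reagent.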
SW480 rereplic = induces DNA re-replication in SW480 colon adenocarcinoma cells; SW480 DNA re-replication, Hoechst DNA content imaging, 48 h; Potency, µM (doses to about 46.1 µM), hits mostly activators; 1.8% of 340,000 active; further: nearly all actives have a fitted effect of over 55% in size
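Image-based DNA-content assay: after two days of treatment, nuclei were labelled with the DNA dye Hoechst and imaged, and hits were compounds raising the count of nuclei showing high fluorescence intensity.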
ELG1 DNA repair = inhibitors of ELG1-dependent DNA repair in HEK293T cells; Potency, µM (doses to about 46.1 µM), most hits filed as inhibitors; 2.3% of 330,000 active; HEK293T ELG1-luciferase reporter, luminescence, 16 h; DNA damage induced by 5-fluorouridine; further: nearly all actives have a fitted effect of over 55% in size
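Overnight (16 hr) co-exposure of 2,000 cells/well to 5-fluorouridine and compound at 37 °C preceded detection. Luciferase was quantified via ONE-Glo luminescence; loss of signal denotes inhibition.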
Of the large screens only hits and unclear results are named; the others gave an inactive call; ! = not active in a repeat. Compounds with a hit are over-represented: about 7.1% of the library has one in this group of screens. The call rests on the fitted dose curve; in most records, active means well fitted curve in the direction sought with a large enough effect; inconclusive means small, poorly fitted or top-dose-only effect, or another doubt; inactive means no such curve, though single readings can be large; an effect the other way counts as inactive or inconclusive.

N=c1c(C(=O)NCc2ccco2)cc2c(=O)n3ccccc3nc2n1C1CCCC1	MCF10A rereplic 21µM, SW480 rereplic 21µM
COC(=O)Cn1c(=O)c(C(=O)CCl)c(N)n(Cc2ccccc2)c1=O	MCF10A rereplic 5.2µM, SW480 rereplic inconclusive, ELG1 DNA repair inconclusive
CCOC(=O)c1c(C)[nH]c(C(=O)OCC(=O)N2CCN(S(=O)(=O)c3ccc(C)cc3C)CC2)c1C	ELG1 DNA repair 13µM
CC(C)c1ccc(NC(=O)CCc2ccccc2)cc1	MCF10A rereplic 8.2µM, ELG1 genotox inconclusive, SW480 rereplic inconclusive, ELG1 DNA repair inconclusive
COC(=O)CC1=NN(c2ccccc2)C(=O)/C1=C\c1ccc(OC)cc1	ELG1 DNA repair inconclusive
C=CCOc1ccc(Br)cc1/C=N/O	none (no result: AT treatment)
CCc1ccccc1NC(=O)CN1CCN(C(=O)CNC(=O)c2ccc(-c3ccccc3)cc2)CC1	MCF10A rereplic 5.8µM, ELG1 DNA repair inconclusive
COc1ccc(-c2nc(CN3CCC(C(=O)N4CCOCC4)CC3)c(C)o2)cc1OC	none
CC(Oc1cccc(Cl)c1)C(=O)Nc1cc(S(=O)(=O)N2CCOCC2)ccc1N1CCCCC1 (stereo unspecified)	MCF10A rereplic 13µM
CC1CC(C)CN(c2ncnc3c2cnn3Cc2ccc(Cl)cc2)C1 (stereo unspecified)	MCF10A rereplic inconclusive, ELG1 DNA repair inconclusive
O=C(N/N=C/c1ccc([N+](=O)[O-])o1)c1cc2ccccc2o1	MCF10A rereplic inconclusive, SW480 rereplic inconclusive, ELG1 DNA repair inconclusive
COc1cc(CCCN2CCNC[C@@H]2Cc2ccc(O)cc2)cc(OC)c1OC	ELG1 DNA repair inconclusive
CC(=C/C(=O)O)/C=C/c1ccc(Cl)o1	none
O=C(CCN1C(=O)/C(=C/c2ccccc2F)SC1=S)N[C@@H](CO)Cc1ccccc1	MCF10A rereplic inconclusive, SW480 rereplic 22µM, ELG1 DNA repair inconclusive
N#CCC(=O)Nc1ccc(C(=O)NCc2cccc(Cl)c2)cc1	none
Cc1ccc(CS/C(Nc2ccccc2C)=C(\C#N)C(=O)NCc2ccco2)c(C)c1	MCF10A rereplic inconclusive, ELG1 DNA repair 14.6µM (no result: AT treatment)
CCNC(=O)c1c(NC(C)=O)sc2c1CCCC2	none
CCCCOCCCNC(=O)C1CCCCC1	MCF10A rereplic 12µM, SW480 rereplic inconclusive
Cc1ccc(S(=O)(=O)N2CCCCC2)cc1NC(=O)CCOc1ccccc1	none
O=C(Nc1ccc2c(c1)OCCO2)c1ccc(Cl)c([N+](=O)[O-])c1	ELG1 genotox inconclusive, p53 reactivation inconclusive, ELG1 DNA repair inconclusive
Cc1csc(NC(=O)CSc2nc(=O)n(CCN(C)C)c3c2CCCC3)n1	none
COc1ccc(CNC(=O)Nc2ccccc2)cc1	ELG1 genotox inconclusive, ELG1 DNA repair inconclusive
COC(=O)C1CCN(C(=O)c2ccc(Cl)c(S(=O)(=O)NCc3cccnc3)c2)CC1	none
CN1/C(=C/c2cc[n+](C)c3ccccc23)C=Cc2ccccc21	ELG1 DNA repair 1.3µM
Cc1ccc(NC(=O)c2cc(=O)c3ccccc3o2)cc1S(=O)(=O)N1CCCCC1	MCF10A rereplic inconclusive, AT treatment inconclusive, ELG1 DNA repair 16µM
COc1ccc(S(=O)(=O)Nc2cc(SCC(=O)O)c(O)c3ccccc23)cc1	SW480 rereplic inconclusive, ELG1 DNA repair 16.4µM
COc1cccc2oc3ccc(C#CC4(N)CCCCC4)cc3c(=O)c12	MCF10A rereplic inconclusive, ELG1 genotox 18µM, SW480 rereplic inconclusive, ELG1 DNA repair inconclusive (no result: p53 reactivation)
COC(=O)/C(=C\c1cc(OC)c(OC)c(OC)c1)c1nc2ccccc2[nH]1	MCF10A rereplic 20.6µM, SW480 rereplic inconclusive, ELG1 DNA repair inconclusive
CCN(CC)C(=S)SSC(=S)N(CC)CC	MCF10A rereplic 15µM, SW480 rereplic inconclusive, ELG1 DNA repair inconclusive (no result: p53 reactivation)
Cc1noc(/C=C/Nc2ccc(F)cc2F)c1[N+](=O)[O-]	ELG1 genotox 16µM, p53 reactivation inconclusive, ELG1 DNA repair inconclusive
CCCCCCCCCCCC(=O)OCC(O)CO (stereo unspecified)	none (no result: ELG1 genotox, AT treatment, p53 reactivation, ELG1 DNA repair)
COc1ccc(CC(=O)Nc2c3c(nn2C(C)(C)C)CS(=O)(=O)C3)cc1OC	none
COc1ccc(OC)c(C2=CC(=O)C[C@H](c3ccc4c(c3)OCO4)C2)c1	MCF10A rereplic inconclusive, SW480 rereplic inconclusive, ELG1 DNA repair inconclusive
CCOC(=O)c1ccc(NC(=O)C23CCC(C)(C(=O)O2)C3(C)C)cc1 (stereo unspecified)	ELG1 genotox inconclusive, p53 reactivation inconclusive, ELG1 DNA repair inconclusive
COc1ccc(C)cc1N1CC(C(=O)OCc2nc(N)nc(Nc3ccccc3C)n2)CC1=O (stereo unspecified)	SW480 rereplic inconclusive
O=C(Nc1ccc2c(c1)oc1ccc(S(=O)(=O)N3CCCC3)cc12)C1CC1	ELG1 DNA repair 16µM
Cc1ccc(NC(=O)c2cc3ccccc3cc2O)cc1	MCF10A rereplic inconclusive, ELG1 genotox inconclusive, p53 reactivation inconclusive, ELG1 DNA repair inconclusive
CN(c1ccccc1)S(=O)(=O)c1ccc(Cl)nc1	none
COc1ccc(OC)c(C2c3[nH]c4ccccc4c3C[C@H]3C(=O)N(CCCOC(C)C)CC(=O)N23)c1 (stereo partly specified)	none
Cc1ccnc(NC(=O)Cn2c(=O)oc3cc(S(=O)(=O)N4CCCC4)ccc32)c1	none
Cc1[nH]c2ccc(-c3nnc(SCC(=O)c4ccccc4F)o3)cc2c1C	MCF10A rereplic 16µM, p53 reactivation inconclusive
CCOC(=O)c1ccccc1NC(=O)c1cn(-c2ccc(C)c(C)c2)c(=O)c2ccccc12	MCF10A rereplic inconclusive, SW480 rereplic inconclusive, ELG1 DNA repair inconclusive
COc1ccc(F)c(CN2CCC(N3CCC(C(=O)N4CCOCC4)CC3)CC2)c1	none
CCOc1cc(S(=O)(=O)N2CCCCC2)ccc1F	none
COc1ccccc1C(=O)Nc1cc(Cl)ccc1-n1cncn1	ELG1 DNA repair inconclusive
O=C1C=C(NCCc2cc(Br)c(O)c(Br)c2)C(=O)c2ncccc21	MCF10A rereplic inconclusive, SW480 rereplic 3.7µM (no result: ELG1 genotox, AT treatment, p53 reactivation, ELG1 DNA repair)
COc1ccc(CCNc2oc(COc3ccccc3)nc2C#N)cc1	none
Cc1c(CCOC(=O)c2ccc(N3CCOCC3)c([N+](=O)[O-])c2)sc[n+]1CC#N	MCF10A rereplic 16µM, p53 reactivation inconclusive
Cc1cc(-n2c(C)c3c(C)nnc(C)c3c2C)ccc1N	MCF10A rereplic 21µM, SW480 rereplic inconclusive
CN(c1ccccc1)c1nc(N)c([N+](=O)[O-])c(NCc2ccccc2)n1	none
O=C(/C=C/c1cc(Br)ccc1F)OCC(=O)N1CCOCC1	none
